Nrf2 inh = Nrf2 qHTS screen for inhibitors; A549 ARE-Fluc reporter, luciferase luminescence, 18-24 h; AID 504444, 2011; actives 2.1% (n = 360,000); Potency, µM (top dose mostly 46 µM), hits mostly inhibitors; note: nearly all actives have a fitted effect of over 60% in size
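In this cell-based qHTS, ARE-driven firefly luciferase in A549 cells reports Nrf2 activity; the luminescent signal after BugLite lysis is the measured value, with a prior CellTiter-Fluor read for cell health.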
Epigenetic reg = Quantitative High-Throughput Screen for Regulators of Epigenetic Control. Potency, µM (highest dose often 53.9 µM), actives largely listed as activators. actives 0.2% (n = 280,000). murine LDR cells, GFP reporter derepression, 30 h; note: nearly all actives have a fitted effect of over 60% in size
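Reporter derepression read as number of fluorescent GFP-positive objects, 20-120 um in size, counted by laser-scanning cytometer. Mouse LDR line with an epigenetically silenced CMV-GFP locus; compound incubation 30 h, 37 C.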
Nrf2 ARE act = qHTS of Nrf2 Activators; AREc32 ARE-luciferase reporter (MCF7-derived line), luminescence, 24 h; Potency, µM (doses to about 46.1 µM), most hits filed as activators; actives 0.31% (n = 410,000); note: nearly all actives have a fitted effect of over 65% in size
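Each well held 1000 AREc32 cells, which were incubated with compound for 24 hr at 37 deg C after overnight attachment, and ARE reporter activity was quantified by firefly luciferase luminescence.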
A549 viability = Nrf2 qHTS screen for inhibitors: counterscreen for cytotoxicity. Potency, µM (series often up to 46 µM), actives largely listed as inhibitors. A549 ARE-Fluc cells, CellTiter-Fluor viability, 18-24 h. actives 0.16% (n = 390,000)
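A549 ARE_Fluc cells in 5% FBS OPTI-MEM were exposed to compounds in concentration-response for 18-24 h at 37 deg C. Viability was read by CellTiter-Fluor fluorescence (Ex 405/Em 525) after 30 min, before the luciferase read.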
PINK1 modulator = A Quantitative High throughput Screen to Identify Chemical Modulators of PINK1 Expression. PINK1 immunofluorescence, high-content cytometry, 24 h. Potency, µM (highest dose often 76.6 µM), hits mostly activators. actives 0.2% (n = 410,000); active = well fitted activation curve with a large enough effect; inconclusive = small, poorly fitted or top-dose-only effect; cell line not stated here; note: nearly all actives have a fitted effect of over 65% in size
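Compound titrations (5 concentrations, 24 h) on a stable cell line; DMSO and CCCP controls. Endpoint: fixed-cell PINK1 immunofluorescence with mitochondrial, cell and nuclear markers, scanned by microplate cytometer.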
Numbers stand for hits; – = inactive; ? = inconclusive; · = no result given; [ ] = dose if it differs, or a comment. A selection: hits, their analogues and other compounds. The true share with any hit is near 2.4%. Unless noted, calls come from the whole dose curve; as a rule, active = well fitted curve in the direction sought with a large enough effect; inconclusive = small, poorly fitted or top-dose-only effect, or another doubt; inactive = no such curve, though single readings can be large; an effect the other way counts as inactive or inconclusive.

SMILES	Nrf2 inh	Epigenetic reg	Nrf2 ARE act	A549 viability	PINK1 modulator
O=C(NCC1Cc2cccc(-c3ncccn3)c2O1)C1CCCO1 (configuration not stated)	·	·	·	·	–
COc1cc(C2C=C(C34CC5CC(CC(C5)C3)C4)NC(=S)N2)cc(OC)c1OC (configuration not stated)	23.1µM	–	–	–	–
COc1ccc(CNC(=O)c2ccc3c(=O)n4c(nc3c2)CCCCC4)cc1OC	6.51µM	·	–	–	–
Oc1ccc(/C=C/c2nc(-c3ccccc3O)n(-c3ccccc3)n2)cc1	7.3µM	–	–	?	?
O=c1[nH][nH]cc1C=Nc1ccccc1O	–	?	12.6µM	–	–
CCOC(=O)CC(CC(C)=O)C(=O)OCC (configuration not stated)	·	–	·	·	·
Cc1ccc(-c2onc(C)c2C)cc1S(=O)(=O)Nc1ccc(Cl)cn1	?	–	–	–	–
Cc1ccc(C(C)CCN2CCOc3ccc(CN4CCOCC4)cc3C2)o1 (configuration not stated)	·	·	·	·	–
Cc1cccc(N2CCN(C(=O)Cn3nc(Cc4cccnc4)c4ccccc4c3=O)CC2)c1C	16µM	–	–	–	–
NNC(=O)c1oc2nc(-c3ccc(Cl)cc3)cc(-c3ccccc3)c2c1N	10µM	·	–	–	–
COC(=O)c1sccc1NC(=O)c1ccc(C)cc1	?	·	–	–	–
O=C(NCC1Cc2cccc(-c3ncccn3)c2O1)c1cccc(-c2ccccc2F)c1 (configuration not stated)	·	·	·	·	–
C=CCn1c(O)c(N=NC(=S)Nc2ccccc2F)c2ccccc21	?	–	–	?	–
O=C(c1ccccc1)[C@@H]1[C@@H]2C(=O)N(c3ccc(F)cc3)C(=O)[C@@H]2C2CCCN21 (some centres not stated)	–	?	10µM	–	–
Cc1ccc2c(c1)nnn2C1CCN(CC(=O)N(c2ccccc2)c2ccccc2)CC1	14.6µM	–	–	?	–
CN1CCN(c2ncc3nc(-c4cccc(C#N)c4)c(=O)n(CCc4ccccc4)c3n2)CC1	·	·	·	·	–
Cn1nnnc1Sc1ncnc2scc(-c3ccc(F)cc3)c12	23µM	–	?	?	–
COc1cc(OC)c(C=Cc2ccncn2)c(OC)c1	·	·	–	·	–
O=C(O)c1cccc(-c2cccc(-c3nn4c(=O)cc(N5CCNCC5)nc4s3)c2)c1	–	·	·	–	·
CCNc1ncc2nc(-c3ccc(OC)cc3)c(=O)n(CCOC)c2n1	·	·	·	·	–
O=C(Nc1nc(-c2ccccc2)cs1)c1ccco1	–	–	14µM	–	–
Cn1nnnc1SCc1nc2scc(-c3ccccc3)c2c(=O)[nH]1	–	–	–	–	–
Cn1nnnc1Sc1ncnc2scc(-c3cccc4ccccc34)c12	?	·	7.1µM	–	–
O=C(Nc1nc2c(s1)CCCC2)c1ccc(S(=O)(=O)N2CCCc3ccccc32)cc1	18.4µM	–	–	–	–
Cc1ccc(NC(=O)COc2ccc(-c3nnco3)cc2)cc1S(=O)(=O)N1CCOCC1	23.1µM	–	–	–	–
SMILES	Nrf2 inh	Epigenetic reg	Nrf2 ARE act	A549 viability	PINK1 modulator
O=C(N/N=C\c1cccc(OC(=O)c2ccco2)c1)c1ccc2c(c1)OCO2	2.3µM	–	–	–	–
Cc1cc(C)c(OCCOCCn2c(-c3ccc(Cl)cc3)nc3ccccc3c2=O)c(C)c1	–	–	–	–	–
COc1ccc(CC(=O)NCc2nn(-c3ccccc3)nc2C)cc1OC	–	–	–	–	–
CCc1nnc(NC(=O)c2ccc(S(=O)(=O)N(CC(C)C)CC(C)C)cc2)o1	16µM	–	–	?	–
COc1ccc(C)cc1NC(=O)C(Sc1nnc(-c2ccncc2)n1-c1ccc(Cl)cc1)c1ccccc1 (configuration not stated)	26µM	–	–	–	–
Cc1cc(C(=O)OCC(=O)N2CC(=O)Nc3ccccc32)c(C)n1-c1ccccc1	?	–	–	–	–
Nn1c(SCC(=O)Nc2ccccc2)nnc1C1CCCCC1	–	·	–	–	–
Cc1ccc(NS(=O)(=O)c2cc3c4c(cccc4c2)C(=O)NC3=O)cc1C	14.6µM	–	–	–	–
O=C(CC1C[C@H](C(=O)N2CCOCC2)[C@@]2(CCC3CCCC3)c3[nH]c4ccccc4c3CCN2C1=O)NCC12CC3CC(CC(C3)C1)C2 (some centres not stated)	23µM	·	–	?	–
Cc1ccc(CNc2ccc(-c3nc(-c4cccnc4)no3)cc2[N+](=O)[O-])cc1	29µM	–	–	–	–
Cc1ccc(-n2cc(-c3ccccc3)c3c(N4CCOCC4)ncnc32)cc1	23.1µM	–	–	–	–
COc1cccc(NC(=O)c2ccc(CN3CCc4ccccc4C3)cc2)c1	15µM	·	–	–	–
COc1ccc(-c2cn3cccnc3n2)cc1NC(=O)Nc1cc(C)ccc1C	?	–	–	–	–
CC1=Nc2ccccc2/C1=C(/C)c1c(C)[nH]c2ccccc12	·	·	·	·	–
CSc1nnc(CNC(=O)/C=C/c2ccccc2Cl)n1-c1ccc(F)cc1	·	·	·	·	–
CC(=O)c1cccc(NC(=O)c2nc3ccccc3nc2N2CCCCC2)c1	·	–	–	–	–
CC(C)(C)CNc1nc(C#N)nc(Nc2ccccc2)n1	18µM	·	·	?	·
COc1ccc(C(=O)Nc2nc(-c3nnn(-c4ccc(C(C)C)cc4)c3C)ns2)cc1	–	–	–	–	–
COC(=O)c1sccc1NC(=O)c1cccc(Cl)c1	–	·	8.9µM	–	–
Cc1cc(C)n(-c2ccc(C(=O)N3CCN(S(=O)(=O)c4ccc(C(C)C)cc4)CC3)cc2)n1	23µM	·	–	–	–
CCOCCCNC(=S)N1CCN(c2nc(-c3ccc(F)cc3)cs2)CC1	16µM	·	–	–	–
C=CCn1cc(C(=O)NCc2ccco2)c(=O)c2cc(S(=O)(=O)N3CCCCCC3)ccc21	12µM	–	–	–	·
CCN(c1ccc(Cl)cc1)S(=O)(=O)c1nnc(NC(=O)C2CCCCC2)s1	–	–	–	–	–
COCCNC(=O)c1ccc(-n2c(=O)c(=O)[nH]c3ccccc32)cc1	·	–	·	·	·
Cc1nc(-c2ccc(C(=O)Nc3cccc(Br)c3)cc2)cs1	12µM	–	–	?	–

From PubChem BioAssay
